PubChem BioAssay AID765 (NMMLSC, 2007)
A number with no mark means an inactive call. Active and inactive are the calls of the source. No stated cut-off is given here; in the data, active means inhibition above about 31%; inactive means the rest.

target: N-formyl peptide receptor 2 (Homo sapiens) (UniProt P25090); assay: human FPR2 ligand displacement single-point screen – cell-based, flow cytometry, single concentration (AID 765); settings: FPRL1-expressing cells, fluorescent ligand binding inhibition, hits give high values; at 5.1 µM unless noted
Sequence (P25090 whole entry, looked up): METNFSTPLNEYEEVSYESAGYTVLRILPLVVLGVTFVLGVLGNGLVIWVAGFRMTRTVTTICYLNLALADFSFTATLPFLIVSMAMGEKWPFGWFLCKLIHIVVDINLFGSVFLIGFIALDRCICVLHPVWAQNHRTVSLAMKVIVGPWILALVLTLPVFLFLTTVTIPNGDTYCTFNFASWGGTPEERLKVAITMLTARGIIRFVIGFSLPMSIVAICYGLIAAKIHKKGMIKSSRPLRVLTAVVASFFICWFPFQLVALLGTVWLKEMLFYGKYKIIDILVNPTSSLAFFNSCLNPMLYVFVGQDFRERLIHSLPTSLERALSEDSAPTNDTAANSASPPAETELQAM

Compound	inhibition
O=C(N1CCN(c2nc(-c3ccccc3)c3ccccc3n2)CC1)C(F)(F)F	24.8% [at 5.8 µM]
Cc1ccc(C(=O)N2CCN(c3nc(-c4ccccc4)c4cc(Br)ccc4n3)CC2)cc1	18% [at 4.6 µM]
CC(=O)N1CCN(c2nc(-c3ccccc3)c3cc(C)ccc3n2)CC1	5.6% [at 6.4 µM]
CCOC(=O)N1CCN(c2nc(-c3ccc(OC)c(OC)c3)cc(C(F)(F)F)n2)CC1	36.1% (active)
O=C(c1ccccc1Cl)N1CCN(c2nc(-c3ccccc3)c3cc(Cl)ccc3n2)CC1	4.5% [at 4.8 µM]
COc1ccc(-c2cn3cccnc3n2)cc1NC(=O)C1CCCC1	34.6% [at 6.6 µM] (active)
COc1ccc(-c2cn3cccnc3n2)cc1NC(=O)c1ccc(C(C)(C)C)cc1	-1% [at 5.6 µM]
COc1ccc(-c2cn3cccnc3n2)cc1NC(=O)Cc1ccccc1	31.2% [at 6.2 µM] (active)
O=C(c1cccc(F)c1)N1CCN(c2nc(-c3ccc(F)cc3)cc(C(F)(F)F)n2)CC1	2.3% [at 5 µM]
COc1ccc(-c2cn3cccnc3n2)cc1NC(=O)c1ccccc1F	0.8% [at 6.1 µM]
CCC(=O)Nc1cc(-c2cn3cccnc3n2)ccc1OC	41.3% [at 7.5 µM] (active)
CC(=O)N1CCN(c2nc(-c3ccccc3)c3ccccc3n2)CC1	-11.2% [at 6.7 µM]
CCCC(CCC)C(=O)Nc1cc(-c2cn3cccnc3n2)ccc1OC	19.4% [at 6.1 µM]
CC1CCc2nc(N3CCN(Cc4ccccc4)CC3)nc(C(F)(F)F)c2C1 (configuration not stated)	-10.7% [at 5.7 µM]
COc1ccc(-c2cn3cccnc3n2)cc1NC(=O)c1cc(Br)ccc1Cl	4.3% [at 4.9 µM]
O=C(O)CCC(=O)N1CCN(c2nc(-c3ccccc3)c3cc(Br)ccc3n2)CC1	-3.9% [at 4.7 µM]
COc1ccc(-c2cc(C(F)(F)F)nc(N3CCN(Cc4ccccc4)CC3)n2)cc1OC	69.2% [at 4.9 µM] (active)
Cc1ccc(-c2cc(C(F)F)nc(N3CCN(c4ccccc4)CC3)n2)cc1	21.3% [at 5.8 µM]
COc1ccc(-c2cn3cccnc3n2)cc1NC(=O)c1ccc(OC)c(OC)c1	-6% [at 5.5 µM]

Compound	inhibition
CC(C)(C)OC(=O)N1CCN(c2nc(-c3ccccc3)c3cc([N+](=O)[O-])ccc3n2)CC1	14.7%
CCCCN1CCN(c2nc(-c3ccccc3)c3cc(C)ccc3n2)CC1	17.2% [at 5.6 µM]
FC(F)(F)c1cc(-c2ccco2)nc(N2CCN(C(c3ccccc3)c3ccccc3)CC2)n1	-10.5% [at 4.8 µM]
Cc1ccc(-c2cn3cccnc3n2)cc1NC(=O)C(C)C	-3.4% [at 7.6 µM]
Cc1ccccc1N1CCN(c2nc(-c3ccccc3)c3cc(Br)ccc3n2)CC1	0.2% [at 4.8 µM]
COc1ccc(-c2cn3cccnc3n2)cc1NC(=O)c1cccc(C(F)(F)F)c1	3.7% [at 5.4 µM]
COc1ccccc1-c1cc(C(F)(F)F)nc(N2CCN(c3ccc(F)cc3)CC2)n1	-8.8%
COc1ccc(-c2cn3cccnc3n2)cc1NC(=O)C1CC1	71.5% [at 7.2 µM] (active)
Fc1ccc(-c2cc(C(F)(F)F)nc(N3CCN(c4ccccc4)CC3)n2)cc1	1.9% [at 5.5 µM]
COc1ccc(-c2cn3cccnc3n2)cc1NC(=O)c1ccc(Br)cc1	-12.5% [at 5.3 µM]
O=C(O)CCC(=O)N1CCN(c2nc(-c3ccccc3Cl)c3cc(Br)ccc3n2)CC1	-2% [at 4.4 µM]
FC(F)(F)c1cc(-c2cccs2)nc(N2CCN(C(c3ccccc3)c3ccccc3)CC2)n1	-11% [at 4.6 µM]
COc1ccc(-c2cn3cccnc3n2)cc1NC(=O)c1ccco1	-8.1% [at 6.7 µM]
Clc1cccc(-c2nc(N3CCN(c4ccccc4)CC3)nc3c2COc2ccccc2-3)c1	-0.8% [at 4.9 µM]
CCN1CCN(c2nc(-c3ccc(Cl)cc3)cc(C(F)(F)F)n2)CC1	-7.7% [at 6 µM]
Clc1cccc(-c2nc(N3CCN(c4ccccn4)CC3)nc3c2COc2ccccc2-3)c1	-0.8% [at 4.9 µM]
COc1ccc(-c2cn3cccnc3n2)cc1NC(=O)c1ccc(C(F)(F)F)cc1	-3.6% [at 5.4 µM]
COc1cccc(-c2cc(C(F)(F)F)nc(N3CCN(C)CC3)n2)c1	-18% [at 6.3 µM]
